The values below come from PubChem BioAssay (NCATS).

“And” between values parts separate entries of the source, which are not always exact repeats. Equal values may be shown once. Results filed as inconclusive are left out. The source made the active and inactive calls. Unless noted, the call rests on the fitted dose curve; in most records, active means well fitted inhibition curve with a large enough effect; inconclusive means small, poorly fitted or top-dose-only effect; inactive means flat fitted curve, though single readings scatter.

Test [1] can be described thus: qHTS drug screen for cell cycle checkpoint inhibitors in PARPi-resistant BRCA-mutant ovarian cancer cell lines. (AID 1963452; calls by dose curve). The following applies: PEO1/OlaR viability, CellTiter-Glo luminescence, 96 h, stronger effect = lower value. Summed up:
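PEO1, PEO4 and PEO1/OlaR ovarian cancer cells, 600 per well, exposed 96 h at 37C to a dilution series. Viability read by CellTiter-Glo luminescence, normalized to DMSO and empty wells; activity summarized as Z-AUC.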

Test [2] is described as follows: qHTS for identification of novel therapeutic agents for treatment of microphthalmiaassociated transcription factor (MiT) renal cell carcinoma (RCC) (AID 1963991).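 Further: curves scaled with 100% = DMSO viability and 0% = empty wells.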 The following applies: CellTiter-Glo, 48 h, stronger effect = lower value. The method, boiled down: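 UOK109/UOK124/UOK145 (TFE3 fusions, three partners); 500 cells/well; MIPE v4.0, 1912 cpds, 11 conc.; 48 h, 37 C; CellTiter-Glo, 15 min RT; lum. Norm.: DMSO 100%, empty 0%.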

Test [3] in a line: qHTS profiling for inhibitors of Plasmodium falciparum proliferation (AID 504749).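 Further: 0% = DMSO vehicle and full inhibition = artemisinin control; nearly all actives have a fitted effect of over 60% in size.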 The following applies: P. falciparum in erythrocytes, SYBR Green DNA, 72 h. The method, boiled down: (§1)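 In a 72 h erythrocytic culture (37 C, humidified, 5% CO2) at 2.5% hematocrit and 0.3% starting parasitemia, compounds were tested; SYBR Green I in detergent lysis buffer stained parasite DNA overnight.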

Test [4] has as its system 3D7. Described as above. The following applies: P. falciparum in erythrocytes, SYBR Green DNA, 72 h; series mostly up to 28.7 µM. The method, boiled down:
as §1

Test [5] concerns 7G8. Described as above. The note with it: P. falciparum in erythrocytes, SYBR Green DNA, 72 h; series mostly up to 28.7 µM. Summed up: as §1
The subject of test [6] is AA1029. The test is described as above. The following applies: P. falciparum in erythrocytes, SYBR Green DNA, 72 h; series mostly up to 28.7 µM. The method, boiled down:
as §1

In test [7] the test system is AS120. Described as above. The following applies: P. falciparum in erythrocytes, SYBR Green DNA, 72 h; series mostly up to 28.7 µM. The method, boiled down: as §1
The test system of test [8] is ATS189. The test is described as above. The following applies: P. falciparum in erythrocytes, SYBR Green DNA, 72 h; series mostly up to 28.7 µM. Summed up:
as §1

Test [9] has as its system ATS95. The description is as above. The note with it: P. falciparum in erythrocytes, SYBR Green DNA, 72 h; series mostly up to 28.7 µM. Summed up: as §1
The subject of test [10] is C2A. The test is described as above. The note with it: P. falciparum in erythrocytes, SYBR Green DNA, 72 h; series mostly up to 28.7 µM. Summed up: as §1
Test [11] deals with CP185. Described as above. The note with it: P. falciparum in erythrocytes, SYBR Green DNA, 72 h; series mostly up to 28.7 µM. Summed up: as §1
The subject of test [12] is CP191. The test is described as above. The note with it: P. falciparum in erythrocytes, SYBR Green DNA, 72 h; series mostly up to 28.7 µM. Summed up:
as §1

The subject of test [13] is CP192. The test is described as above. The following applies: P. falciparum in erythrocytes, SYBR Green DNA, 72 h; series mostly up to 28.7 µM. The method, boiled down: as §1
The test system of test [14] is CP194. The description is as above. The following applies: P. falciparum in erythrocytes, SYBR Green DNA, 72 h; series mostly up to 28.7 µM. The method, boiled down:
as §1

Test [15] deals with CP201. The test is described as above. The following applies: P. falciparum in erythrocytes, SYBR Green DNA, 72 h; series mostly up to 28.7 µM. The method, boiled down:
as §1

Test [16] concerns CP203. The test is described as above. The note with it: P. falciparum in erythrocytes, SYBR Green DNA, 72 h; series mostly up to 28.7 µM. The method, boiled down: as §1
In test [17] the test system is CP211. The test is described as above. The following applies: P. falciparum in erythrocytes, SYBR Green DNA, 72 h; series mostly up to 28.7 µM. Summed up:
as §1

For test [18], the system named is CP217. The test is described as above. The note with it: P. falciparum in erythrocytes, SYBR Green DNA, 72 h; series mostly up to 28.7 µM. The method, boiled down: as §1
In test [19] the test system is CP237. The description is as above. The note with it: P. falciparum in erythrocytes, SYBR Green DNA, 72 h; series mostly up to 28.7 µM. The method, boiled down: as §1
Test [20] deals with CP215. Described as above. The note with it: P. falciparum in erythrocytes, SYBR Green DNA, 72 h; series mostly up to 28.7 µM. Summed up: as §1
Setting [21] is: measured here: PEO1 parental Z-AUC.
The mark [22] stands for this setting: TFE3-RCC UOK109 viability, measured here: UOK109 Z-AUC.
Setting [23] is: TFE3-RCC viability, measured here: UOK124 Z-AUC.
Where [24] appears, read: TFE3-RCC viability, measured here: UOK145 Z-AUC.
[25] abbreviates: at 12.8 µM (top of the series), parasite line A.
[26] abbreviates: at 12.8 µM (top of the series), parasite line B.
Setting [27] is: at 28.7 µM (top of the series), parasite line A.
Setting [28] is: at 28.7 µM (top of the series), parasite line B.

Regarding `CCCCNc1cc(C(=O)O)cc(S(N)(=O)=O)c1Oc1ccccc1`, the results for the Z-AUC in test [1], in [1] (setting [21]) and in test [1] (measured here: PEO4 Z-AUC) were -0.665 (inactive), 0.995 and 0.519, respectively. Moreover, the values for the z-score in [2] (setting [22]), in [2] (setting [23]) and in [2] (setting [24]) were 0.772, 0.679 and -1.8, respectively. For the same molecule, the activity, negative = inhibition in [3] (setting [25]) was -5.15% (inactive); in test [3] (setting [26]) it was 8.34% (inactive). Moreover, the Potency result in test [4], in [5], in test [6], in test [7], in [8] and in [9] was “inactive” each time. For the same molecule, the Potency result in test [10], in test [11], in test [12], in test [13], in [14] and in [16] was “inactive” in each case. The Potency entry in test [17], in test [18] and in [19] was “inactive” in each case. For the same molecule, in [15], the call was inactive.

For `O=C1CCC(N2C(=O)c3ccccc3C2=O)C(=O)N1` (stereo not drawn), the results for the Z-AUC in [1], in test [1] (setting [21]) and in test [1] (measured here: PEO4 Z-AUC) were 0.908 (inactive), 0.614 and 0.388, respectively. The z-score in [2] (setting [22]) is 0.392; in [2] (setting [23]), -0.79; in [2] (setting [24]) it was 0.456. Besides, the activity, negative = inhibition in test [3] (setting [27]) is 3.13% (inactive). Moreover, the Potency result in [4], in test [5], in [6], in test [7], in test [8] and in [9] was “inactive” throughout. Besides, the Potency entry in test [10], in test [11], in [12], in test [13], in test [14] and in [17] was “inactive” in each case. For the same molecule, the Potency result in test [20], in [18] and in [19] was “inactive” throughout. In addition, the molecule was classed as inactive in test [15].

Regarding `O=c1[nH]cnc2[nH]ncc12`, the Z-AUC in [1] is -0.687 (inactive); in [1] (setting [21]), -0.667; in test [1] (measured here: PEO4 Z-AUC), -0.722. In addition, the values for the z-score in [2] (setting [22]), in [2] (setting [23]) and in test [2] (setting [24]) were 0.431, 0.33 and 0.0964, respectively. The activity, negative = inhibition in [3] (setting [27]) is -0.162% (inactive); in test [3] (setting [28]), 2.37% (inactive). Moreover, the Potency result in test [4], in test [5], in test [6], in [7], in [8] and in test [9] was “inactive” each time. The Potency result in test [10], in [11], in test [12], in [13], in test [14] and in [17] was “inactive” each time. The Potency result in test [20], in test [18] and in [19] was “inactive” in each case. Further, the result in test [15] was inactive.

As to `O=C1CCc2cc(OCCCCc3nnnn3C3CCCCC3)ccc2N1`, the Z-AUC in test [1] was -1.35 (inactive); in [1] (setting [21]), -0.972; in [1] (measured here: PEO4 Z-AUC), -0.778. For the same molecule, the z-score in test [2] (setting [22]) turned out to be 0.489; in [2] (setting [23]) it was 0.136; in test [2] (setting [24]), 0.331. Also, the Potency entry in test [4], in test [5], in test [9], in test [12], in test [13] and in [14] was “inactive” each time. Further, the Potency entry in test [17], in test [20] and in test [19] was “inactive” each time. The molecule was classed as inactive in test [15].

In the case of `Cc1cnc(NC(=O)C2=C(O)c3ccccc3S(=O)(=O)N2C)s1`, the Z-AUC in [1] is 0.682 (inactive) and 1.14 (inactive) and 0.871 (inactive); in [1] (setting [21]), 0.615 and 0.579 and 0.604; in test [1] (measured here: PEO4 Z-AUC), 0.593 and 0.643 and 0.888. Moreover, the z-score was 0.549 in [2] (setting [22]), 0.223 in test [2] (setting [23]) and 0.231 in test [2] (setting [24]).

As for `Cc1ccc(N(CC2=NCCN2)c2cccc(O)c2)cc1`, the Z-AUC in [1] was 1.67 (inactive); in test [1] (setting [21]) it was 1.44; in test [1] (measured here: PEO4 Z-AUC) it was 1.79. Moreover, the activity, negative = inhibition was -3.3% (inactive) in test [3] (setting [27]) and -5.03% (inactive) in test [3] (setting [28]). For the same molecule, the Potency entry in test [4], in [5], in test [6], in test [7], in test [8] and in test [9] was “inactive” each time. Also, the Potency entry in test [10], in [11], in test [12], in test [13], in test [14] and in test [17] was “inactive” each time. Besides, the Potency entry in test [20], in test [18] and in test [19] was “inactive” each time. For the same molecule, in [15], the call was inactive.

For `CC(c1cc2ccccc2s1)N(O)C(N)=O` (stereo not drawn), the values for the Z-AUC in test [1], in [1] (setting [21]) and in test [1] (measured here: PEO4 Z-AUC) were -0.588 (inactive), -0.0331 and -0.638, respectively. Further, the figures for the z-score in test [2] (setting [22]), in test [2] (setting [23]) and in [2] (setting [24]) were 0.403, 0.701 and 0.104, respectively. Further, the activity, negative = inhibition in test [3] (setting [27]) is 3.01% (inactive); in test [3] (setting [28]), -4.79% (inactive). Besides, the Potency entry in test [4], in test [5], in test [6], in test [8], in test [9] and in test [10] was “inactive” each time. In addition, the Potency entry in [11], in [12], in test [13], in test [14], in test [17] and in test [18] was “inactive” in each case. Also, in [19], the Potency result was “inactive”. In test [15], the molecule was called inactive.

For `N#Cc1ccc(C(c2ccc(C#N)cc2)n2cncn2)cc1`, the Z-AUC was 1.61 (inactive) in [1], 1.56 in test [1] (setting [21]) and 1.79 in [1] (measured here: PEO4 Z-AUC). The activity, negative = inhibition in test [3] (setting [25]) is 0.0131% (inactive); in test [3] (setting [26]), 3.12% (inactive). Moreover, the Potency result in test [4], in [5], in test [6], in test [7], in test [8] and in [9] was “inactive” in each case. Moreover, the Potency entry in [10], in test [11], in [12], in test [13], in [14] and in test [17] was “inactive” in each case. The Potency result in test [20], in test [18] and in [19] was “inactive” each time. In test [15], the result was inactive.

For the molecule `Nc1cccc(S(=O)(=O)N2CCCN(S(=O)(=O)c3ccc4c(c3)OCCO4)CC2)c1`, the Z-AUC in test [1] was 1.03 (inactive); in [1] (setting [21]), 0.843; in test [1] (measured here: PEO4 Z-AUC), 0.787. Further, the results for the z-score in [2] (setting [22]), in [2] (setting [23]) and in test [2] (setting [24]) were 0.453, 0.564 and 0.252, respectively.
